# Data as given in the supplement of paper PMC8728848.
# Shown is part of a subset that was picked to be rich in the strongest signals.
# B1: SspB A3vp1 (Streptococcus gordonii), Q54186 (protein)
# chain: MTNEADYQAKLAAYQTELARVQKANADAKATYEKAVEDNKAKNAAIKAENEEIKQRNAVAKTDYEAKLAKYEADLAKYKKEFAAYTAALAEAESKKKQDGYLSEPRSQSLNFKSEPNAIRTIDSSVHQYGQQELDALVKSWGISPTNPDRKKSRAYSYFNAINSNNTYAKLVLEKDKPVDVTYTGLKNSSFNGKKISKVVYTYTLKETGFNDGTKMTMFASSDPTVTAWYNDYFTSTNINVKVKFYDEEGQLMNLTGGLVNFSSLNRGNGSGAIDKDAIESVRNFNGRYIPISGSSIKIHENNSAYADSSNAEKSLGARWNTSEWDTTSSPNNWYGAIVGEITQSEISFNMASSKSGNIWFAFNSNINAIGVPTKPVAPTAPTQPMYETEKPLEPAPVAPSYENEPTPPVKTPDQPEPSKPAAALEHHHHHH
# How the values were obtained:
# Assay in all cases: glycan array binding signal (z-score within array); higher = stronger binding
# Conditions in all cases: glycan notation: IUPAC condensed, linker removed
# [1] = target: Fuc(a1-2)Gal(b1-3)GlcNAc(b1-2)Man(a1-3)[Fuc(a1-2)Gal(b1-3)GlcNAc(b1-2)Man(a1-6)]Man(b1-4)GlcNAc(b1-4)GlcNAc
# Outline: (§1)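 Arrays were curated from the Consortium for Functional Glycomics database, 3228 in total, and kept only where the protein sequence was available. Binding is expressed as a within-array Z-score. This score was averaged across arrays of the same protein sequence at different concentrations or buffers and across linkers, and negative values can be read as non-binding.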
# [2] = target: Fuc(a1-2)Gal(b1-4)GlcNAc(b1-2)Man(a1-3)[Fuc(a1-2)Gal(b1-4)GlcNAc(b1-2)Man(a1-6)]Man(b1-4)GlcNAc(b1-4)[Fuc(a1-6)]GlcNAc
# Outline: as §1
# [3] = target: Fuc(a1-2)[Gal(a1-3)]Gal(b1-3)GlcNAc(b1-3)GalNAc
# Outline: as §1
# [4] = target: Fuc(a1-2)[GalNAc(a1-3)]Gal(b1-4)GlcNAc
# Outline: as §1
# [5] = target: Fuc(a1-2)[GalNAc(a1-3)]Gal(b1-4)GlcNAc(b1-2)Man(a1-3)[Fuc(a1-2)[GalNAc(a1-3)]Gal(b1-4)GlcNAc(b1-2)Man(a1-6)]Man(b1-4)GlcNAc(b1-4)[Fuc(a1-6)]GlcNAc
# Outline: as §1
# [6] = target: Fuc(a1-2)[GalNAc(a1-3)]Gal(b1-4)[Fuc(a1-3)]GlcNAc(b1-3)GalNAc
# Outline: as §1
# [7] = target: Fuc(a1-2)[GalNAc(b1-3)]Gal
# Outline: as §1
# [8] = target: Fuc(a1-3)[Gal(b1-4)]GlcNAc(b1-2)Man(a1-3)[Fuc(a1-3)[Gal(b1-4)]GlcNAc(b1-2)Man(a1-6)]Man(b1-4)GlcNAc(b1-4)GlcNAc
# Outline: as §1
# [9] = target: Gal(a1-3)Gal(b1-4)GlcNAc(b1-2)Man(a1-3)[Gal(a1-3)Gal(b1-4)GlcNAc(b1-2)Man(a1-6)]Man(b1-4)GlcNAc(b1-4)GlcNAc
# Outline: as §1
# [10] = target: Gal(a1-3)Gal(b1-4)GlcNAc(b1-6)GalNAc
# Outline: as §1
# Gal(a1-3)GalNAc = target: Gal(a1-3)GalNAc
# Outline: as §1
# Gal(a1-4)Gal(b1-4)GlcNAc = target: Gal(a1-4)Gal(b1-4)GlcNAc
# Outline: as §1
# Gal(b1-3)GlcNAc = target: Gal(b1-3)GlcNAc
# Outline: as §1
# [11] = target: Gal(b1-3)GlcNAc(b1-2)[Gal(b1-3)GlcNAc(b1-6)]Man(a1-6)[Gal(b1-3)GlcNAc(b1-2)Man(a1-3)]Man(b1-4)GlcNAc(b1-4)GlcNAc
# Outline: as §1
# [12] = target: Gal(b1-3)GlcNAc(b1-6)[Gal(b1-3)]GalNAc
# Outline: as §1
# [13] = target: Gal(b1-3)[Fuc(a1-4)]GlcNAc(b1-2)Man(a1-3)[Gal(b1-3)[Fuc(a1-4)]GlcNAc(b1-2)Man(a1-6)]Man(b1-4)GlcNAc(b1-4)[Fuc(a1-6)]GlcNAc
# Outline: as §1
# [14] = target: Gal(b1-3)[Neu5Ac(a2-6)]GlcNAc(b1-4)Gal(b1-4)Glc
# Outline: as §1
# Gal(b1-4)Gal = target: Gal(b1-4)Gal
# Outline: as §1
# [15] = target: Gal(b1-4)GlcNAc(a1-6)Gal(b1-4)GlcNAc
# Outline: as §1
# [16] = target: Gal(b1-4)GlcNAc(b1-2)Man(a1-3)Man(b1-4)GlcNAc(b1-4)GlcNAc
# Outline: as §1
# [17] = target: Gal(b1-4)GlcNAc(b1-2)Man(a1-3)[Gal(b1-4)GlcNAc(b1-2)Man(a1-6)][Gal(b1-4)GlcNAc(b1-4)]Man(b1-4)GlcNAc(b1-4)[Fuc(a1-6)]GlcNAc
# Outline: as §1
# [18] = target: Gal(b1-4)GlcNAc(b1-2)[Gal(b1-4)GlcNAc(b1-6)]Man(a1-6)[GlcNAc(b1-4)][Gal(b1-4)GlcNAc(b1-2)Man(a1-3)]Man(b1-4)GlcNAc(b1-4)GlcNAc
# Outline: as §1
# [19] = target: Gal(b1-4)GlcNAc(b1-3)Gal(b1-4)GlcNAc(b1-2)[Gal(b1-4)GlcNAc(b1-3)Gal(b1-4)GlcNAc(b1-6)]Man(a1-6)[Gal(b1-4)GlcNAc(b1-3)Gal(b1-4)GlcNAc(b1-2)Man(a1-3)]Man(b1-4)GlcNAc(b1-4)GlcNAc
# Outline: as §1
# [20] = target: Gal(b1-4)GlcNAc(b1-3)Gal(b1-4)GlcNAc(b1-2)[Gal(b1-4)GlcNAc(b1-3)Gal(b1-4)GlcNAc(b1-6)]Man(a1-6)[Gal(b1-4)GlcNAc(b1-3)Gal(b1-4)GlcNAc(b1-2)Man(a1-3)]Man(b1-4)GlcNAc(b1-4)[Fuc(a1-6)]GlcNAc
# Outline: as §1
# [21] = target: Gal(b1-4)GlcNAc(b1-3)Gal(b1-4)GlcNAc(b1-3)Gal(b1-4)GlcNAc(b1-2)Man(a1-3)[Gal(b1-4)GlcNAc(b1-3)Gal(b1-4)GlcNAc(b1-3)Gal(b1-4)GlcNAc(b1-2)Man(a1-6)]Man(b1-4)GlcNAc(b1-4)[Fuc(a1-6)]GlcNAc
# Outline: as §1
# [22] = target: Gal(b1-4)GlcNAc(b1-3)Gal(b1-4)GlcNAc(b1-3)Gal(b1-4)GlcNAc(b1-3)Gal(b1-4)GlcNAc(b1-2)Man(a1-3)[Gal(b1-4)GlcNAc(b1-3)Gal(b1-4)GlcNAc(b1-3)Gal(b1-4)GlcNAc(b1-3)Gal(b1-4)GlcNAc(b1-2)Man(a1-6)]Man(b1-4)GlcNAc(b1-4)GlcNAc
# Outline: as §1
# [23] = target: Gal(b1-4)GlcNAc(b1-3)Gal(b1-4)GlcNAc(b1-3)Gal(b1-4)GlcNAc(b1-3)Gal(b1-4)GlcNAc(b1-3)Gal(b1-4)GlcNAc(b1-2)Man(a1-3)[Gal(b1-4)GlcNAc(b1-3)Gal(b1-4)GlcNAc(b1-3)Gal(b1-4)GlcNAc(b1-3)Gal(b1-4)GlcNAc(b1-3)Gal(b1-4)GlcNAc(b1-2)Man(a1-6)]Man(b1-4)GlcNAc(b1-4)GlcNAc
# Outline: as §1
# [24] = target: Gal(b1-4)GlcNAc(b1-3)Gal(b1-4)GlcNAc(b1-3)Gal(b1-4)GlcNAc(b1-3)Gal(b1-4)GlcNAc(b1-3)Gal(b1-4)GlcNAc(b1-2)Man(a1-3)[Gal(b1-4)GlcNAc(b1-3)Gal(b1-4)GlcNAc(b1-3)Gal(b1-4)GlcNAc(b1-3)Gal(b1-4)GlcNAc(b1-3)Gal(b1-4)GlcNAc(b1-2)Man(a1-6)]Man(b1-4)GlcNAc(b1-4)[Fuc(a1-6)]GlcNAc
# Outline: as §1
# [25] = target: Gal(b1-4)GlcNAc(b1-3)Gal(b1-4)GlcNAc(b1-6)[Gal(b1-3)]GalNAc
# Outline: as §1
# [26] = target: Gal(b1-4)GlcNAc(b1-6)[Gal(b1-3)]GalNAc
# Outline: as §1
binder,measurement,setting,value
B1,glycan array binding signal (z-score),[1],6.26
same,glycan array binding signal (z-score),[2],-0.372
same,glycan array binding signal (z-score),[3],0.099
same,glycan array binding signal (z-score),[4],-0.651
same,glycan array binding signal (z-score),[5],0.127
same,glycan array binding signal (z-score),[6],3.5
same,glycan array binding signal (z-score),[7],-1.11
same,glycan array binding signal (z-score),[8],0.062
same,glycan array binding signal (z-score),[9],1.84
same,glycan array binding signal (z-score),[10],-0.506
same,glycan array binding signal (z-score),Gal(a1-3)GalNAc,-0.575
same,glycan array binding signal (z-score),Gal(a1-4)Gal(b1-4)GlcNAc,0.692
same,glycan array binding signal (z-score),Gal(b1-3)GlcNAc,-0.432
same,glycan array binding signal (z-score),[11],1.46
same,glycan array binding signal (z-score),[12],0.011
same,glycan array binding signal (z-score),[13],0.75
same,glycan array binding signal (z-score),[14],-0.063
same,glycan array binding signal (z-score),Gal(b1-4)Gal,-0.088
same,glycan array binding signal (z-score),[15],-0.728
same,glycan array binding signal (z-score),[16],-0.334
same,glycan array binding signal (z-score),[17],3.03
same,glycan array binding signal (z-score),[18],0.194
same,glycan array binding signal (z-score),[19],3.16
same,glycan array binding signal (z-score),[20],3.01
same,glycan array binding signal (z-score),[21],3.73
same,glycan array binding signal (z-score),[22],3.61
same,glycan array binding signal (z-score),[23],3.36
same,glycan array binding signal (z-score),[24],3.38
same,glycan array binding signal (z-score),[25],2.1
same,glycan array binding signal (z-score),[26],0.609
